# Assay results as given in PubChem BioAssay AID1508601 (ICCB-Longwood Screening Facility, Harvard Medical School, 2020).
# Where “and” joins values, the source holds several entries; their conditions need not be identical. Equal entries are not always repeated. About 85 (1%) of roughly 5,700 compounds were called active. Cut-off read from the data, not from the text of the source: active = p53-positive nuclei above about 36% (passing the limit was not always enough); inactive = the rest. The list comes from a sample in which actives are over-represented; it also holds similar structures and randomly drawn compounds. Some compounds were tested as several samples or in several runs, with calls that do not always agree.
# Assays:
# [1] = p53 stabilisation in HPV-positive human cells, imaging, p53-positive nuclei imaging, 24 h, 48 h (AID 1508601); settings: 24/48 h
# [2] = biological target: Cellular tumor antigen p53 (Homo sapiens) (UniProt P04637); assay: as above; settings: 24/48 h, stronger effect = higher value
# Sequence of Cellular tumor antigen p53 (Homo sapiens) (P04637 whole entry, looked up): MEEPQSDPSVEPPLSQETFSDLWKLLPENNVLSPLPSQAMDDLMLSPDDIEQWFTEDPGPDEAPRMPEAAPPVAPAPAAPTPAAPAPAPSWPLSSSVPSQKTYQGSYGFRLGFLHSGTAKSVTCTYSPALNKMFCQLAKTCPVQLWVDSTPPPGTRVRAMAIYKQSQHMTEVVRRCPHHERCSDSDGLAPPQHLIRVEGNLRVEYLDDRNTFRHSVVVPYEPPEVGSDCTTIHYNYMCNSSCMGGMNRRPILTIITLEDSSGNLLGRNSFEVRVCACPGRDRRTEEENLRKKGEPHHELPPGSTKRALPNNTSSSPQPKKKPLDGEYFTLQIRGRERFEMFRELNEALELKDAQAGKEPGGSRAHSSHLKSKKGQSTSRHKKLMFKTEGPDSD
# [3] = measured here: cell number at 24 h, Library stock concentration: 10 mM
# [4] = measured here: cell number at 48 h, Library stock concentration: 10 mM
# [5] = Library stock concentration: 10 mM
# [6] = measured here: p53 positive nuclei at 24 h, Library stock concentration: 10 mM
# [7] = measured here: cell number at 24 h, concentration not given here
# [8] = measured here: cell number at 48 h, concentration not given here
# [9] = measured here: p53 positive nuclei at 24 h, concentration not given here
# [10] = measured here: cell number at 24 h, Library stock concentration: 3.33 mM
# [11] = measured here: cell number at 48 h, Library stock concentration: 3.33 mM
# [12] = Library stock concentration: 3.33 mM
# [13] = measured here: p53 positive nuclei at 24 h, Library stock concentration: 3.33 mM
compound,measurement,setting,value
CC1=C(O)C(=O)C=C2C1=CC=C1[C@@]2(C)CC[C@@]2(C)C3C[C@](C)(C(=O)O)CC[C@]3(C)CC[C@]12C (stereo partly drawn),"nuclei count, normalised","[1]; measured here: cell number at 24 h, Library stock concentration: 46 uM",117%
same,"nuclei count, normalised","[1]; measured here: cell number at 24 h, Library stock concentration: 278 uM",114%
same,"nuclei count, normalised","[1]; measured here: cell number at 24 h, Library stock concentration: 1.67 mM",57.4%
same,"nuclei count, normalised",[1]; [3],47.5%
same,"nuclei count, normalised","[1]; measured here: cell number at 48 h, Library stock concentration: 46 uM",112%
same,"nuclei count, normalised","[1]; measured here: cell number at 48 h, Library stock concentration: 278 uM",104%
same,"nuclei count, normalised","[1]; measured here: cell number at 48 h, Library stock concentration: 1.67 mM",48.7%
same,"nuclei count, normalised",[1]; [4],31.9%
same,"p53-positive nuclei, normalised",[2]; Library stock concentration: 46 uM,0.197% (inactive)
same,"p53-positive nuclei, normalised",[2]; Library stock concentration: 278 uM,0.188% (inactive)
same,"p53-positive nuclei, normalised",[2]; Library stock concentration: 1.67 mM,8.51% (inactive)
same,"p53-positive nuclei, normalised",[2]; [5],26.6% (inactive)
same,"p53-positive nuclei, normalised","[2]; measured here: p53 positive nuclei at 24 h, Library stock concentration: 46 uM",-0.0305%
same,"p53-positive nuclei, normalised","[2]; measured here: p53 positive nuclei at 24 h, Library stock concentration: 278 uM",-0.0276%
same,"p53-positive nuclei, normalised","[2]; measured here: p53 positive nuclei at 24 h, Library stock concentration: 1.67 mM",9.81%
same,"p53-positive nuclei, normalised",[2]; [6],29.3%
CC1=C(O)C(=O)C=C2C1=CC=C1[C@@]2(C)CC[C@@]2(C)[C@@H]3C[C@](C)(C(=O)O)CC[C@]3(C)CC[C@]12C,"nuclei count, normalised",[1]; [7],88.7% and 27%
same,"nuclei count, normalised",[1]; [8],109% and 15.7%
same,"p53-positive nuclei, normalised",[2]; concentration not given here,0.0329% (inactive) and 96.6% (active)
same,"p53-positive nuclei, normalised",[2]; [9],0.225% and 93.4%
CC1=C(O)C(=O)C=C2C1=CC=C1[C@@]2(C)CCC2(C)C3C[C@](C)(C(=O)O)CC[C@]3(C)CC[C@]12C (stereo partly drawn),"nuclei count, normalised","[1]; measured here: cell number at 24 h, Library stock concentration: 80 uM",94.9%
same,"nuclei count, normalised","[1]; measured here: cell number at 24 h, Library stock concentration: 400 uM",109%
same,"nuclei count, normalised","[1]; measured here: cell number at 24 h, Library stock concentration: 2 mM",92%
same,"nuclei count, normalised",[1]; [3],46.3%
same,"nuclei count, normalised","[1]; measured here: cell number at 48 h, Library stock concentration: 80 uM",95.5%
same,"nuclei count, normalised","[1]; measured here: cell number at 48 h, Library stock concentration: 400 uM",109%
same,"nuclei count, normalised","[1]; measured here: cell number at 48 h, Library stock concentration: 2 mM",91.7%
same,"nuclei count, normalised",[1]; [4],28.8%
same,"p53-positive nuclei, normalised",[2]; Library stock concentration: 80 uM,0.0324% (inactive)
same,"p53-positive nuclei, normalised",[2]; Library stock concentration: 400 uM,0.159% (inactive)
same,"p53-positive nuclei, normalised",[2]; Library stock concentration: 2 mM,0.635% (inactive)
same,"p53-positive nuclei, normalised",[2]; [5],9.53% (inactive)
same,"p53-positive nuclei, normalised","[2]; measured here: p53 positive nuclei at 24 h, Library stock concentration: 80 uM",0.113%
same,"p53-positive nuclei, normalised","[2]; measured here: p53 positive nuclei at 24 h, Library stock concentration: 400 uM",0.398%
same,"p53-positive nuclei, normalised","[2]; measured here: p53 positive nuclei at 24 h, Library stock concentration: 2 mM",0.116%
same,"p53-positive nuclei, normalised",[2]; [6],10.2%
CCCCCCCCCCCC[N+](C)(C)CCOc1ccccc1,"nuclei count, normalised",[1]; [10],115%
same,"nuclei count, normalised",[1]; [11],110%
same,"p53-positive nuclei, normalised",[2]; [12],-0.174% (inactive)
same,"p53-positive nuclei, normalised",[2]; [13],-0.284%
CCCCC/C=C\C/C=C\C/C=C\C/C=C\CCCCOC(CO)CO,"nuclei count, normalised",[1]; [7],104%
same,"nuclei count, normalised",[1]; [8],111%
same,"p53-positive nuclei, normalised",[2]; concentration not given here,0.099% (inactive)
same,"p53-positive nuclei, normalised",[2]; [9],0.34%
CC=C(C)C(=O)NC(c1ccccc1)C(O)C(=O)OC1C[C@@]2(O)C(OC(=O)c3ccccc3)[C@@H]3[C@]4(OC(C)=O)COC4CC(O)[C@@]3(C)C(=O)C(OC(C)=O)C(=C1C)C2(C)C (stereo partly drawn),"nuclei count, normalised",[1]; [10],33.5%
same,"nuclei count, normalised",[1]; [11],28.1%
same,"p53-positive nuclei, normalised",[2]; [12],1.63% (inactive)
same,"p53-positive nuclei, normalised",[2]; [13],-0.0935%
OC1CN2CCC(O)[C@H]2C(O)C1O (stereo partly drawn),"nuclei count, normalised","[1]; measured here: cell number at 24 h, Library stock concentration: 500 nM",98.9%
same,"nuclei count, normalised","[1]; measured here: cell number at 24 h, Library stock concentration: 1.5 uM",116%
same,"nuclei count, normalised","[1]; measured here: cell number at 24 h, Library stock concentration: 4.6 uM",110%
same,"nuclei count, normalised","[1]; measured here: cell number at 24 h, Library stock concentration: 13.7 uM",107%
same,"nuclei count, normalised","[1]; measured here: cell number at 24 h, Library stock concentration: 41 uM",109%
same,"nuclei count, normalised","[1]; measured here: cell number at 24 h, Library stock concentration: 123 uM",108%
same,"nuclei count, normalised","[1]; measured here: cell number at 24 h, Library stock concentration: 370 uM",107%
same,"nuclei count, normalised","[1]; measured here: cell number at 24 h, Library stock concentration: 1.111 mM",107%
same,"nuclei count, normalised","[1]; measured here: cell number at 24 h, Library stock concentration: 3.333 mM",105%
same,"nuclei count, normalised",[1]; [3],105%
same,"nuclei count, normalised","[1]; measured here: cell number at 48 h, Library stock concentration: 500 nM",102%
same,"nuclei count, normalised","[1]; measured here: cell number at 48 h, Library stock concentration: 1.5 uM",111%
same,"nuclei count, normalised","[1]; measured here: cell number at 48 h, Library stock concentration: 4.6 uM",108%
same,"nuclei count, normalised","[1]; measured here: cell number at 48 h, Library stock concentration: 13.7 uM",105%
same,"nuclei count, normalised","[1]; measured here: cell number at 48 h, Library stock concentration: 41 uM",110%
same,"nuclei count, normalised","[1]; measured here: cell number at 48 h, Library stock concentration: 123 uM",108%
same,"nuclei count, normalised","[1]; measured here: cell number at 48 h, Library stock concentration: 370 uM",106%
same,"nuclei count, normalised","[1]; measured here: cell number at 48 h, Library stock concentration: 1.111 mM",102%
same,"nuclei count, normalised","[1]; measured here: cell number at 48 h, Library stock concentration: 3.333 mM",106%
same,"nuclei count, normalised",[1]; [4],104%
same,"p53-positive nuclei, normalised",[2]; Library stock concentration: 500 nM,-0.0904% (inactive)
same,"p53-positive nuclei, normalised",[2]; Library stock concentration: 1.5 uM,0.192% (inactive)
same,"p53-positive nuclei, normalised",[2]; Library stock concentration: 4.6 uM,0.0933% (inactive)
same,"p53-positive nuclei, normalised",[2]; Library stock concentration: 13.7 uM,-0.133% (inactive)
same,"p53-positive nuclei, normalised",[2]; Library stock concentration: 41 uM,-0.107% (inactive)
same,"p53-positive nuclei, normalised",[2]; Library stock concentration: 123 uM,0.0873% (inactive)
same,"p53-positive nuclei, normalised",[2]; Library stock concentration: 370 uM,0.261% (inactive)
same,"p53-positive nuclei, normalised",[2]; Library stock concentration: 1.111 mM,-0.0118% (inactive)
same,"p53-positive nuclei, normalised",[2]; Library stock concentration: 3.333 mM,0.175% (inactive)
same,"p53-positive nuclei, normalised",[2]; [5],-0.135% (inactive)
same,"p53-positive nuclei, normalised","[2]; measured here: p53 positive nuclei at 24 h, Library stock concentration: 500 nM",-0.068%
same,"p53-positive nuclei, normalised","[2]; measured here: p53 positive nuclei at 24 h, Library stock concentration: 1.5 uM",0.213%
same,"p53-positive nuclei, normalised","[2]; measured here: p53 positive nuclei at 24 h, Library stock concentration: 4.6 uM",-0.135%
same,"p53-positive nuclei, normalised","[2]; measured here: p53 positive nuclei at 24 h, Library stock concentration: 13.7 uM",-0.189%
same,"p53-positive nuclei, normalised","[2]; measured here: p53 positive nuclei at 24 h, Library stock concentration: 41 uM",0.0835%
same,"p53-positive nuclei, normalised","[2]; measured here: p53 positive nuclei at 24 h, Library stock concentration: 123 uM",0.197%
same,"p53-positive nuclei, normalised","[2]; measured here: p53 positive nuclei at 24 h, Library stock concentration: 370 uM",0.0352%
same,"p53-positive nuclei, normalised","[2]; measured here: p53 positive nuclei at 24 h, Library stock concentration: 1.111 mM",-0.189%
same,"p53-positive nuclei, normalised","[2]; measured here: p53 positive nuclei at 24 h, Library stock concentration: 3.333 mM",-0.0741%
same,"p53-positive nuclei, normalised",[2]; [6],0.108%
